# From paper PMC7862700, “An all-to-all approach to the identification of sequence-specific readers for epigenetic DNA modifications on cytosine”
# How the values were obtained:
# Assay in all cases: DAPPL (digital affinity profiling via proximity ligation, sequencing); 10 mM Tris-HCl pH 7.5, 50 mM NaCl, 1 mM DTT, 4% glycerol, room temperature, 30 min; GST-TFs on glutathione beads, 16-mer random dsDNA library, 0.1% formaldehyde crosslink after washing; high values mean tight binding
# FLI1 = molecular target: T1, FLI1 (Homo sapiens, UniProt Q01543 1-452); details: protein: recombinant; tags: N-terminal GST; dsDNA, one strand shown
# T1 sequence: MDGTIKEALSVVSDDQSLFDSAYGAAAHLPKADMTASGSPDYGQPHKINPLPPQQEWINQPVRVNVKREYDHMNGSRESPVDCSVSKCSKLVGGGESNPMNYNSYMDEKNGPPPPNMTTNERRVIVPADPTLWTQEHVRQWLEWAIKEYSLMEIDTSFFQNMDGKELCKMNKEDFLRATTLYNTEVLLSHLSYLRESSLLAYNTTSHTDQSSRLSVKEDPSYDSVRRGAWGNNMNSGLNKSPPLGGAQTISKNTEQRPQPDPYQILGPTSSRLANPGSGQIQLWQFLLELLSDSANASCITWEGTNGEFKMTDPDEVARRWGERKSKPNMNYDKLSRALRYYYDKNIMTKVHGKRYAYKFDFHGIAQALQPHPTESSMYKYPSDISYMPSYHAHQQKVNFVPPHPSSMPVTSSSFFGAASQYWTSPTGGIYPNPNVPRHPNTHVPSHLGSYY
# Method in brief: (§1)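 Human transcription factors carrying a GST fusion were produced in yeast, bound to glutathione beads, tagged with DNA barcodes and pooled together with a tag-only sample. Each pool was held with 200 nmole of a random double-stranded 16-mer DNA library in Tris/NaCl/DTT/glycerol buffer for 30 min at room temperature, then washed, crosslinked in 0.1% formaldehyde, proximity-ligated with BsaI/T4 ligase (1 h, 37 °C), PCR-amplified and sequenced on an Illumina NextSeq500. Binding signal is the read frequency of each hexamer for a given factor divided by its frequency in the tag-only sample.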
# ELK1 = molecular target: T2, ELK1 (Homo sapiens, UniProt P19419 1-428); details: protein: recombinant; tags: N-terminal GST; dsDNA, one strand shown
# T2 sequence: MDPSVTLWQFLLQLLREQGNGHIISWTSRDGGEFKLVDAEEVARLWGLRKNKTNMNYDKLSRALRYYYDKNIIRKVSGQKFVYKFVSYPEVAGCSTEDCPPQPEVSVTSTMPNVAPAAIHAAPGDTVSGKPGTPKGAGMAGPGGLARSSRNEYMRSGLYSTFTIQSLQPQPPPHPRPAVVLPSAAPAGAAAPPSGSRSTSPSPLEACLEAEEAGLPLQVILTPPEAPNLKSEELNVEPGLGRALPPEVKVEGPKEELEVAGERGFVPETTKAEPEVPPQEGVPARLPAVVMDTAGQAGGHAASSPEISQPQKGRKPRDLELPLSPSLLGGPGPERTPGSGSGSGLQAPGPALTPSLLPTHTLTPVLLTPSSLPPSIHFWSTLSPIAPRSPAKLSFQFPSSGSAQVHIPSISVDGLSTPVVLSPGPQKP
# Method in brief: as §1
# GABPA = molecular target: T3, GABPA (Homo sapiens, UniProt Q06546 1-454); details: protein: recombinant; tags: N-terminal GST; dsDNA, one strand shown
# T3 sequence: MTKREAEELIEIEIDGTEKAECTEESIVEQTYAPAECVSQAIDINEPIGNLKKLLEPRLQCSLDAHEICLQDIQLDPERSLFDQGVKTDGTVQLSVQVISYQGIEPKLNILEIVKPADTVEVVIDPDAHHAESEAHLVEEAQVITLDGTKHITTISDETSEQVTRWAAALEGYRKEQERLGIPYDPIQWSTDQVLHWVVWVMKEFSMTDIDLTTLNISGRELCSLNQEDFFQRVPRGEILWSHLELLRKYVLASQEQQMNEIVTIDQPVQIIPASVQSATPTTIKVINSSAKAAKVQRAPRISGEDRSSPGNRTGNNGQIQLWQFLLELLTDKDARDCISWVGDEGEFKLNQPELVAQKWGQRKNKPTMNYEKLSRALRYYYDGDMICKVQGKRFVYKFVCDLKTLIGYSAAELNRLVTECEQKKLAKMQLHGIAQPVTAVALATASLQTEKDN
# Method in brief: as §1
# ERG = molecular target: T4, ERG (Homo sapiens, UniProt P11308 1-479); details: protein: recombinant; tags: N-terminal GST; dsDNA, one strand shown
# T4 sequence: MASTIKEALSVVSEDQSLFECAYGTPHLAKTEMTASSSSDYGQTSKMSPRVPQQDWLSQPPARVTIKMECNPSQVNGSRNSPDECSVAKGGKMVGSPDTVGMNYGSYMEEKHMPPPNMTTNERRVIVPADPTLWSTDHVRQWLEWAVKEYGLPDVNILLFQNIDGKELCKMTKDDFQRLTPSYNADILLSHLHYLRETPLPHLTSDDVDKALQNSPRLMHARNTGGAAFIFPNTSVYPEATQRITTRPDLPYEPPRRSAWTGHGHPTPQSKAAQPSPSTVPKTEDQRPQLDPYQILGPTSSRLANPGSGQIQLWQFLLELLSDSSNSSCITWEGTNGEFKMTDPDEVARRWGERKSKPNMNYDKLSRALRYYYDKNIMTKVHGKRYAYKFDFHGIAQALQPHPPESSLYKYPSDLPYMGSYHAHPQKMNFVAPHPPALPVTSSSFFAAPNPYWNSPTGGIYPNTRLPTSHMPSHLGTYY
# Method in brief: as §1
# ELF1 = ELF1 (Homo sapiens, UniProt P32519 1-619); details: protein: recombinant; tags: N-terminal GST; dsDNA, one strand shown
# Method in brief: as §1
# EHF = molecular target: T5, EHF (Homo sapiens, UniProt Q9NZC4 1-300); details: protein: recombinant; tags: N-terminal GST; dsDNA, one strand shown
# T5 sequence: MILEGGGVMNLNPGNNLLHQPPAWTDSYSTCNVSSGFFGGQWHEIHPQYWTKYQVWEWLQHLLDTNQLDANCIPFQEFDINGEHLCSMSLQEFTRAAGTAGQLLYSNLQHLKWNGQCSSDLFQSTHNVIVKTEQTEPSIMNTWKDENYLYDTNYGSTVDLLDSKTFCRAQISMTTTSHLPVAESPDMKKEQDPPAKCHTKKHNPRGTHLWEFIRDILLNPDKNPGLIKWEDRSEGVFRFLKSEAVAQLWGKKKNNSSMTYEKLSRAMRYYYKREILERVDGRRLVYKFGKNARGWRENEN
# Method in brief: as §1
# SPI1 = SPI1 (Homo sapiens, UniProt P17947 1-270); details: protein: recombinant; tags: N-terminal GST; dsDNA, one strand shown
# Method in brief: as §1
# SPIB = SPIB (Homo sapiens, UniProt Q01892 1-262); details: protein: recombinant; tags: N-terminal GST; dsDNA, one strand shown
# Method in brief: as §1
# ELK3 = molecular target: T6, ELK3 (Homo sapiens, UniProt P41970 1-407); details: protein: recombinant; tags: N-terminal GST; dsDNA, one strand shown
# T6 sequence: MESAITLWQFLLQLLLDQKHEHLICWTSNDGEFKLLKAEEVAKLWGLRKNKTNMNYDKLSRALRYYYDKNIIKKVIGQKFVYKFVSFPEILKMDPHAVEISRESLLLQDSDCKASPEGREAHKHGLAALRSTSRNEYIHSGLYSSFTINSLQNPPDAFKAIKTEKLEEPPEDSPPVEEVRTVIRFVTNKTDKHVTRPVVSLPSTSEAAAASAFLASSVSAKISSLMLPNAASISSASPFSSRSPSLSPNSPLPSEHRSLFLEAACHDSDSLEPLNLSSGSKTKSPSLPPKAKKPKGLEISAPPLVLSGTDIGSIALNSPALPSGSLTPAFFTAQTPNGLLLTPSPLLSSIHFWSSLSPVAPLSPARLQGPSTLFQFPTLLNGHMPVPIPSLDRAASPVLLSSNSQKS
# Method in brief: as §1
# FEV = molecular target: T7, FEV (Homo sapiens, UniProt Q99581 1-238); details: protein: recombinant; tags: N-terminal GST; dsDNA, one strand shown
# T7 sequence: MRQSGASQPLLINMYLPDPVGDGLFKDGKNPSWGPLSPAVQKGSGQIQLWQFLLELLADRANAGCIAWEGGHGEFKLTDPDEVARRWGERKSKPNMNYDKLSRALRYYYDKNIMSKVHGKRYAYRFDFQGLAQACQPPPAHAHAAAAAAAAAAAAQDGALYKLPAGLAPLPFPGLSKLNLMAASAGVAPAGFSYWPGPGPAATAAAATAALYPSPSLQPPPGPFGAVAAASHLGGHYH
# Method in brief: as §1
# ETV5 = ETV5 (Homo sapiens, UniProt P41161 1-510); details: protein: recombinant; tags: N-terminal GST; dsDNA, one strand shown
# Method in brief: as §1
# HSF1 = HSF1 (Homo sapiens, UniProt Q00613 1-529); details: protein: recombinant; tags: N-terminal GST; chain copies: 3; dsDNA, one strand shown
# Method in brief: as §1
# SPIC = molecular target: T8, SPIC (Homo sapiens, UniProt Q8N5J4 1-248); details: protein: recombinant; tags: N-terminal GST; dsDNA, one strand shown
# T8 sequence: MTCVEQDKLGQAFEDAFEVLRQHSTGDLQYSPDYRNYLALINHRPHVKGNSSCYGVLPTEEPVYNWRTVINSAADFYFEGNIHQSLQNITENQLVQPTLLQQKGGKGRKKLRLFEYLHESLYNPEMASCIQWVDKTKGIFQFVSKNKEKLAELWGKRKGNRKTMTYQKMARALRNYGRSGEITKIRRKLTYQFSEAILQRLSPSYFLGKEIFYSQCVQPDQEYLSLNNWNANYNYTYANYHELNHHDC
# Method in brief: as §1
# ELF4 = ELF4 (Homo sapiens, UniProt Q99607 1-663); details: protein: recombinant; tags: N-terminal GST; dsDNA, one strand shown
# Method in brief: as §1
# ELK4 = molecular target: T9, ELK4 (Homo sapiens, UniProt P28324-2 1-405); details: protein: recombinant; tags: N-terminal GST; dsDNA, one strand shown
# T9 sequence: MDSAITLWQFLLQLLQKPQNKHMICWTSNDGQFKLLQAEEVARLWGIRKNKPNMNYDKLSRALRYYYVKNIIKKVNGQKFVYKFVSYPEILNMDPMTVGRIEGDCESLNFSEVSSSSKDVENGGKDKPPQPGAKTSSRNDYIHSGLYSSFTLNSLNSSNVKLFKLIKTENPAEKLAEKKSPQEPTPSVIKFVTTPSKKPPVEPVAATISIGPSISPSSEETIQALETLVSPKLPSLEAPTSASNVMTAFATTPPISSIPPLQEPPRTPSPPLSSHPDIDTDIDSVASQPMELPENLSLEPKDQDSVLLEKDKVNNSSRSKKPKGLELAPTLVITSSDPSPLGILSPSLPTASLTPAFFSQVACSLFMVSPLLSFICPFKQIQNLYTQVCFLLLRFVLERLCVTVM
# Method in brief: as §1
# ETV2 = molecular target: T10, ETV2 (Homo sapiens, UniProt O00321 1-342); details: protein: recombinant; tags: N-terminal GST; dsDNA, one strand shown
# T10 sequence: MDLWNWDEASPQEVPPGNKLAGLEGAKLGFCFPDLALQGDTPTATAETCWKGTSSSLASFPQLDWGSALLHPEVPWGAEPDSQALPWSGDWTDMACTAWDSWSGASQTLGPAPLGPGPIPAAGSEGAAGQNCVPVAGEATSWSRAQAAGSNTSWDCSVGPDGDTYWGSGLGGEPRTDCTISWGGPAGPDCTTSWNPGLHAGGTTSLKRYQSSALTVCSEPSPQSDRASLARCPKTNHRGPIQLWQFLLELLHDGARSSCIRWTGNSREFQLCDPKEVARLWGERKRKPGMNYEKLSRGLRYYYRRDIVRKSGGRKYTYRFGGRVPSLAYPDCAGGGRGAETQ
# Method in brief: as §1
# ETV1 = ETV1 (Homo sapiens, UniProt P50549 1-477); details: protein: recombinant; tags: N-terminal GST; dsDNA, one strand shown
# Method in brief: as §1
# Sequence of SPIB (Q01892 whole entry): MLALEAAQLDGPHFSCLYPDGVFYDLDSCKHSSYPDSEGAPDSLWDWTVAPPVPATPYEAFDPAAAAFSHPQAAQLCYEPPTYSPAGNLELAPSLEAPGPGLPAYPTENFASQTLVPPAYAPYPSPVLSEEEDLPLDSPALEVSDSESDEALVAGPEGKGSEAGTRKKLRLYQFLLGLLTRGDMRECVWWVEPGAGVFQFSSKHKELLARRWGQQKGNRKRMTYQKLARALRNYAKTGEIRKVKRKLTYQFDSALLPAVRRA
# Sequence of ELF1 (P32519 whole entry): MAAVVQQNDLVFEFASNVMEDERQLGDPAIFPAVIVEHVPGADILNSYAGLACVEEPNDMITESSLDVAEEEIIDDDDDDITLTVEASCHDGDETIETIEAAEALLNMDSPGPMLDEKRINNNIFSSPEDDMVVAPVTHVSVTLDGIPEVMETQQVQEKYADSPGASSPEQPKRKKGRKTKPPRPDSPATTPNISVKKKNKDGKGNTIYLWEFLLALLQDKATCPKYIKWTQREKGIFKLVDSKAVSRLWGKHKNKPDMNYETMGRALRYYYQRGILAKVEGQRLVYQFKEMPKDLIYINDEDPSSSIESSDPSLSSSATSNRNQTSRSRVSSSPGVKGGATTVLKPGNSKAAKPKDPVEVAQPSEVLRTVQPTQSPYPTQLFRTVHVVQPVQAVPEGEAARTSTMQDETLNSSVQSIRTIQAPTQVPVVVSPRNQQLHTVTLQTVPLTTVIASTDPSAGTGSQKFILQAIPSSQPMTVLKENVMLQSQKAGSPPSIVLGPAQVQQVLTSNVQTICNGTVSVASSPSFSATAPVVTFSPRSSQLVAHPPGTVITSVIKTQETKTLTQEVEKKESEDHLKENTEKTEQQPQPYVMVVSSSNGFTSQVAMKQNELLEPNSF
# Sequence of HSF1 (Q00613 whole entry): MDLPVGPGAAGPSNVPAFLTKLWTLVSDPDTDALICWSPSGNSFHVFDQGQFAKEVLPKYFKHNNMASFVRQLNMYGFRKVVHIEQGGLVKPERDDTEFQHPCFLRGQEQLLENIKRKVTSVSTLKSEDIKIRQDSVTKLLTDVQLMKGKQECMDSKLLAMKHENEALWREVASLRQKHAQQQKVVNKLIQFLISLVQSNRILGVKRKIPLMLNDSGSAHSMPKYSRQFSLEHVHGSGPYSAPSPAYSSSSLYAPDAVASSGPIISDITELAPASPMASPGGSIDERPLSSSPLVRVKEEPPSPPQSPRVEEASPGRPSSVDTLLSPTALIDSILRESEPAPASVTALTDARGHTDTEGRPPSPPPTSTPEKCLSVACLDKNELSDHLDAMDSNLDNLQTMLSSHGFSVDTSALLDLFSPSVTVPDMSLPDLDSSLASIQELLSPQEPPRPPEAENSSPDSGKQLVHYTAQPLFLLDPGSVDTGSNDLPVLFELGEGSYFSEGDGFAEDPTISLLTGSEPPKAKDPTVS
# Sequence of ETV5 (P41161 whole entry): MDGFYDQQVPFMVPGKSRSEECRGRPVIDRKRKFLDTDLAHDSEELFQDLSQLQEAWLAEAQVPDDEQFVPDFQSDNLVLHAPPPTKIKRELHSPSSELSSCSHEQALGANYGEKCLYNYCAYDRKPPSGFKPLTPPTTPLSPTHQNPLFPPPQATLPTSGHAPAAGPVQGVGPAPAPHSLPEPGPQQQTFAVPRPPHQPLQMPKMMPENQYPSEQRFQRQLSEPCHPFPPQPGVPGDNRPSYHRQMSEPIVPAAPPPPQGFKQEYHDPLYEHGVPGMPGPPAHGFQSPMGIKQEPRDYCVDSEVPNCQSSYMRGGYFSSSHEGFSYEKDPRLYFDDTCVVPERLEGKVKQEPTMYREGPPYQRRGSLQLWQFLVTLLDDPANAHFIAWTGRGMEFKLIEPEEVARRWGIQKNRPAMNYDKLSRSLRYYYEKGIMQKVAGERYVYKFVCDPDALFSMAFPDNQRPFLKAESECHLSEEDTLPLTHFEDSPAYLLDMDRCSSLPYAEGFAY
# Sequence of ETV1 (P50549 whole entry): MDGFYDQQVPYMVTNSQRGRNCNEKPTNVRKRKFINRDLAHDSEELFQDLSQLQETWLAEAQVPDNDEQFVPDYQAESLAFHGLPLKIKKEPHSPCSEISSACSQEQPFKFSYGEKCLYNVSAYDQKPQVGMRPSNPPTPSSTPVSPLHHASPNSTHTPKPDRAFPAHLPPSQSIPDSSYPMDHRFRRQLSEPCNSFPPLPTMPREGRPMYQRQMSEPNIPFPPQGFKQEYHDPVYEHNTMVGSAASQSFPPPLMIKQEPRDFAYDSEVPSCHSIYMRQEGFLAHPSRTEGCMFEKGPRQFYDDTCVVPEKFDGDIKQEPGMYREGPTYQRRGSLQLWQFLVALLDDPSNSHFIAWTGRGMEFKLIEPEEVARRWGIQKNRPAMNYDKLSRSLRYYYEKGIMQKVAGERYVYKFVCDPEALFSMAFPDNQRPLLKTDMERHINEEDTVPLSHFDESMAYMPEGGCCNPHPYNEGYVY
# Sequence of ELF4 (Q99607 whole entry): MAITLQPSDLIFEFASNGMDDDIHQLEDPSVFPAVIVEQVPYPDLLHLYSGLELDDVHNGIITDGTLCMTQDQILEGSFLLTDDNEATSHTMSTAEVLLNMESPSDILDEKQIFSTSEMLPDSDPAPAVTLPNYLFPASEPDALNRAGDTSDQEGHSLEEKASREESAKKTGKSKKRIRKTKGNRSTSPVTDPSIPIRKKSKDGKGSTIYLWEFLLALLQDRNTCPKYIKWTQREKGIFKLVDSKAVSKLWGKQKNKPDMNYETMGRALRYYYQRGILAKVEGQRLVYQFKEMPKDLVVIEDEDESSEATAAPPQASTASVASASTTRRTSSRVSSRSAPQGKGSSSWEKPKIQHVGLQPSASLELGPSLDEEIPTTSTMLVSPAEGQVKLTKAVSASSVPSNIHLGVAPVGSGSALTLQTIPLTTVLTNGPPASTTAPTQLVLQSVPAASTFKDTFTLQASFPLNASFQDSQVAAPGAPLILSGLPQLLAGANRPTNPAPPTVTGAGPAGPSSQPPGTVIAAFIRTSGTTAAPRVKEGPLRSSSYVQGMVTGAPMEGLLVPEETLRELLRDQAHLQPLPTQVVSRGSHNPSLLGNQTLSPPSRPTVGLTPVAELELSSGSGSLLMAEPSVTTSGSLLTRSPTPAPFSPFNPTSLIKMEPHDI
sequence,measurement,setting,value
TGTAGC,binding signal,FLI1,"1.1 fold enrichment (6-mer frequency, TF over GST control)"
same,binding signal,ELK1,"1.16 fold enrichment (6-mer frequency, TF over GST control)"
same,binding signal,GABPA,"1.16 fold enrichment (6-mer frequency, TF over GST control)"
same,binding signal,ERG,"1.11 fold enrichment (6-mer frequency, TF over GST control)"
same,binding signal,ELF1,"1.2 fold enrichment (6-mer frequency, TF over GST control)"
same,binding signal,EHF,"1.16 fold enrichment (6-mer frequency, TF over GST control)"
same,binding signal,SPI1,"1.17 fold enrichment (6-mer frequency, TF over GST control)"
same,binding signal,SPIB,"1.03 fold enrichment (6-mer frequency, TF over GST control)"
same,binding signal,ELK3,"1.27 fold enrichment (6-mer frequency, TF over GST control)"
same,binding signal,FEV,"1.17 fold enrichment (6-mer frequency, TF over GST control)"
same,binding signal,ETV5,"1.24 fold enrichment (6-mer frequency, TF over GST control)"
same,binding signal,HSF1,"1.02 fold enrichment (6-mer frequency, TF over GST control)"
same,binding signal,SPIC,"1.11 fold enrichment (6-mer frequency, TF over GST control)"
same,binding signal,ELF4,"1.26 fold enrichment (6-mer frequency, TF over GST control)"
same,binding signal,ELK4,"1.31 fold enrichment (6-mer frequency, TF over GST control)"
same,binding signal,ETV2,"1.24 fold enrichment (6-mer frequency, TF over GST control)"
same,binding signal,ETV1,"1.22 fold enrichment (6-mer frequency, TF over GST control)"
